Assay results reported in PubChem BioAssay (EPA / NIEHS).
Results filed as inconclusive are left out. Activity calls are given as the source filed them. Rule for the calls, unless noted: active = hit-call score of the fitted dose curve at least 0.9, where 1 is the maximum; inconclusive = response in the unintended direction; inactive = score below 0.9.

How the values were obtained:
[1] = ATG_TGFb_CIS: Attagene CIS-FACTORIAL HepG2 Assay for human Transforming Growth Factor (TGF) (AID 2282967; active = hit-call score of the fitted dose curve at least 0.9, where 1 is the maximum; inactive = score below 0.9); conditions: HepG2 Attagene CIS TGFb reporter, mRNA transcription; actives raise or lower the signal
In short: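 HepG2 cells transiently transfected with cis-promoter-driven multiple reporter units measure endogenous TF activity; reporter mRNA quantified at 24 h by RT-PCR, FAM labeling, HpaI digestion and capillary electrophoresis. Bidirectional fit vs DMSO.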

[2] = ATG_VDRE_CIS: Attagene CIS-FACTORIAL HepG2 Assay for human Vitamin D Receptor Element (VDRE) (AID 2282968; active = hit-call score of the fitted dose curve at least 0.9, where 1 is the maximum; inactive = score below 0.9); conditions: HepG2 VDRE cis-reporter transcription, actives raise or lower the signal
In short: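 Compounds were applied for 24 h to HepG2 cells transfected with promoter-regulated reporter units. Total RNA was reverse-transcribed, and reporter amplicons were fluorescently labelled and sized by capillary electrophoresis.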

[3] = target: Steroid hormone receptor ERR1 (Homo sapiens) (UniProt P11474); assay: ATG_ERRa_TRANS: Attagene TRANS-FACTORIAL HepG2 Assay for human Estrogen-Related Receptor alpha (ERRa) (AID 2282971); conditions: HepG2 Attagene TRANS reporter, ERRa transactivation
In short: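 Transfected HepG2, 24 h dosing, ERRa-Gal4 chimera driving GAL4-UAS reporter. Readout: reporter mRNA via RT-PCR plus capillary electrophoresis (fluorescence). Positive direction vs DMSO control.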

[4] = target: X-box-binding protein 1 (Homo sapiens) (UniProt P17861); assay: ATG_Xbp1_CIS: Attagene CIS-FACTORIAL HepG2 Assay for human X-box Binding Protein 1 (XBP1) (AID 2282972; active = hit-call score of the fitted dose curve at least 0.9, where 1 is the maximum; inactive = score below 0.9); conditions: HepG2 XBP1 cis-element reporter, Attagene multiplex; actives raise or lower the signal
In short: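 Reporter transcripts were quantified by RT-PCR with fluorescent primer extension and capillary electrophoresis after 24 h chemical exposure. Cells: transiently transfected HepG2 carrying cis-regulated reporter constructs; data fitted bidirectionally relative to DMSO.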

[5] = ATG_M_19_TRANS: Attagene TRANS-FACTORIAL HepG2 Assay for M19 Transcription Factor (Internal Marker) (AID 2282974); conditions: HepG2 Attagene TRANS-FACTORIAL M19 internal marker reporter
In short: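 HepG2 cells transiently transfected with multiple GAL4-UAS reporter transcription units were exposed to chemicals for 24 h. Reporter mRNA was read by RT-PCR, 6-FAM primer extension, HpaI digestion and capillary electrophoresis; gain of signal fitted relative to DMSO.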

[6] = target: Glucocorticoid receptor (Homo sapiens) (UniProt P04150); assay: ATG_GR_TRANS: Attagene TRANS-FACTORIAL HepG2 Assay for human Glucocorticoid Receptor (GR) (AID 2282978); conditions: HepG2 Attagene TRANS GR reporter, mRNA transcription;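 note: activators score as hits since higher reporter transcript over DMSO is fitted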
In short: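 HepG2 cells transiently transfected with multiplexed reporter units in which chimeric NR-GAL4 proteins drive GAL4-UAS reporters; 24 h compound exposure. Reporter mRNA measured by RT-PCR, 6-FAM labelling, HpaI digestion and capillary electrophoresis; gain-of-signal fitted versus DMSO.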

[7] = target: Bile acid receptor (Homo sapiens) (UniProt Q96RI1); assay: ATG_FXR_TRANS: Attagene TRANS-FACTORIAL HepG2 Assay for Farnesoid X Receptor (FXR) (AID 2282979); conditions: HepG2 Attagene TRANS FXR-GAL4 reporter transcription;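 note: hits raise reporter mRNA above DMSO so AC50 marks FXR activation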
In short: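 Read-out: fluorescent reporter transcripts quantified by capillary electrophoresis after RT-PCR of total RNA. Source cells were HepG2 transiently carrying chimeric NR-GAL4 plus GAL4-UAS reporter units, dosed 24 h. Activity fitted upward relative to DMSO baseline.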

[8] = target: Transcriptional activator Myb (Homo sapiens) (UniProt P10242); assay: ATG_Myb_CIS: Attagene CIS-FACTORIAL HepG2 Assay for human Myeloblastosis (Myb) Proto-Oncogene Transcription Factor (AID 2282986; active = hit-call score of the fitted dose curve at least 0.9, where 1 is the maximum; inactive = score below 0.9); conditions: HepG2 Attagene CIS-FACTORIAL Myb reporter transcription; actives raise or lower the signal
In short: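 HepG2 cells were transiently transfected with cis-regulated multiple reporter transcription units reflecting endogenous Myb activity, then exposed to compound for 24 hours. Reporter mRNA was measured by RT-PCR with capillary electrophoresis; bidirectional fitting versus DMSO baseline.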

[9] = target: Nuclear receptor subfamily 1 group I member 3 (Homo sapiens) (UniProt Q14994); assay: ATG_CAR_TRANS: Attagene TRANS-FACTORIAL HepG2 Assay for human Constitutive Androstane Receptor (CAR) (AID 2282969); conditions: HepG2 Attagene TRANS-FACTORIAL CAR reporter;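 note: activators raise reporter mRNA above DMSO so AC50 marks induction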
In short: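 Transiently transfected HepG2, multiplex TRANS reporters (CAR-Gal4 chimera driving GAL4-UAS reporter). 24 h dosing. Readout: reporter transcript by RT-PCR + capillary electrophoresis, fluorescence intensity; positive direction vs DMSO.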

[10] = target: Estrogen receptor (Homo sapiens) (UniProt P03372); assay: ATG_ERa_TRANS: Attagene TRANS-FACTORIAL HepG2 Assay for human Estrogen Receptor alpha (ERa) (AID 2282970); conditions: HepG2 Attagene TRANS ERa GAL4 reporter, mRNA
In short: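 Reporter mRNA induction after 24 hours, detected by fluorescent RT-PCR and capillary electrophoresis, gives the read-out. Cells are HepG2 transiently transfected with GAL4-UAS reporter transcription units responding to chimeric NR-Gal4. Activity is taken as gain of signal over DMSO baseline.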

[11] = target: Estrogen-related receptor gamma (Homo sapiens) (UniProt P62508); assay: ATG_ERRg_TRANS: Attagene TRANS-FACTORIAL HepG2 Assay for human Estrogen-Related Receptor gamma (ERRg) (AID 2282977); conditions: HepG2 Attagene TRANS reporter, ERRg transactivation;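 note: hits increase reporter signal over DMSO so potencies reflect activators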
In short: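 Induction of reporter transcripts through a chimeric NR-Gal4 protein is quantified in transfected human HepG2 liver cells after 24 h chemical exposure, using RT-PCR with capillary electrophoresis detection and DMSO as baseline.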

[12] = target: Oxysterols receptor LXR-beta (Homo sapiens) (UniProt P55055); assay: ATG_LXRb_TRANS: Attagene TRANS-FACTORIAL HepG2 Assay for human Liver X Receptor beta (LXRb) (AID 2282981); conditions: HepG2 Attagene TRANS GAL4-LXRb reporter, mRNA
In short: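 Multiplexed reporter assay, HepG2, 24 h dosing. Fluorescence of labelled RT-PCR products after capillary electrophoresis gives transcript level; positive fitting direction relative to DMSO.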

[13] = ATG_M_32_TRANS: Attagene TRANS-FACTORIAL HepG2 Assay for M32 Transcription Factor (Internal Marker) (AID 2282984); conditions: HepG2 Attagene TRANS M32 internal marker reporter;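 note: transcript level of a background control reporter unit measured by RT-PCR and capillary electrophoresis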
In short: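 Internal-marker readout from a multiplexed transcription reporter panel. HepG2 cells were transfected with GAL4-UAS reporter units, treated 24 hours, and reporter transcript levels determined by fluorescence after RT-PCR and capillary separation.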

[14] = target: Nuclear receptor subfamily 4 group A member 2 (Homo sapiens) (UniProt P43354); assay: ATG_NURR1_TRANS: Attagene TRANS-FACTORIAL HepG2 Assay for human Nuclear Receptor Related Protein 1 (NURR1) (AID 2282985); conditions: HepG2 Attagene TRANS reporter, mRNA readout
In short: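 Endpoint: reporter mRNA increase relative to DMSO. HepG2 cells transfected with reporter units, treated 24 h; RNA processed by RT-PCR, labelling, HpaI digestion and capillary electrophoresis.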

[15] = ATG_M_06_TRANS: Attagene TRANS-FACTORIAL HepG2 Assay for M06 Transcription Factor (Internal Marker) (AID 2282983); conditions: HepG2 Attagene TRANS M06 internal marker reporter
In short: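 Read-out: fluorescent reporter cDNA fragments resolved by capillary electrophoresis after RT-PCR and HpaI cut. Source cells were HepG2 carrying transfected multi-reporter GAL4 constructs, dosed 24 h. Increase over DMSO control analysed.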

[16] = target: Oxysterols receptor LXR-alpha (Homo sapiens) (UniProt Q13133); assay: ATG_LXRa_TRANS: Attagene TRANS-FACTORIAL HepG2 Assay for human Liver X Receptor alpha (LXRa) (AID 2282980); conditions: HepG2 Attagene TRANS reporter, LXRa transactivation
In short: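 Read-out: reporter transcript levels by RT-PCR plus capillary electrophoresis, fluorescence intensity. Transiently transfected HepG2, exogenous NR-GAL4 chimera, GAL4-UAS reporters; 24 h compound exposure. Activity = increase over DMSO negative control.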

[17] = target: Nuclear respiratory factor 1 (Homo sapiens) (UniProt Q16656); assay: ATG_NRF1_CIS: Attagene CIS-FACTORIAL HepG2 Assay for human Nuclear Respiratory Factor 1 (NRF1) Orphan Gene (AID 2282987; active = hit-call score of the fitted dose curve at least 0.9, where 1 is the maximum; inactive = score below 0.9); conditions: HepG2 NRF1 cis-element reporter, Attagene multiplex; actives raise or lower the signal
In short: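 HepG2 cells transiently transfected with multiple reporter transcription units under cis-regulatory promoter control, so endogenous transcription-factor activity is read. After 24 h compound exposure, reporter mRNA quantified by RT-PCR, fluorescent labelling, HpaI digestion and capillary electrophoresis; bidirectional fitting versus DMSO.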

[18] = ATG_GAL4_TRANS: Attagene TRANS-FACTORIAL HepG2 Assay for GAL4 (Internal Marker) (AID 2282976); conditions: HepG2 Attagene TRANS GAL4 internal marker reporter
In short: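 RT-PCR/capillary electrophoresis readout of reporter mRNA. HepG2, transient MRTU transfection (GAL4-UAS reporters), 24 h compound exposure. Background-control endpoint, positive direction vs DMSO baseline.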

[19] = target: Hepatocyte nuclear factor 4-alpha (Homo sapiens) (UniProt P41235); assay: ATG_HNF4a_TRANS: Attagene TRANS-FACTORIAL HepG2 Assay for human Hepatocyte Nuclear Factor 4 alpha (HNF4a) (AID 2282982); conditions: HepG2 HNF4a transactivation reporter, mRNA readout
In short: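 Endpoint reflects transcriptional activation of a GAL4-UAS reporter by an HNF4a-GAL4 chimera in transfected HepG2 cells, 24 h post-dosing. Fluorescence from RT-PCR products separated by capillary electrophoresis; DMSO baseline.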

Measured: AC50

Nuclear respiratory factor 1 (Homo sapiens), sequence (Q16656 whole entry, looked up): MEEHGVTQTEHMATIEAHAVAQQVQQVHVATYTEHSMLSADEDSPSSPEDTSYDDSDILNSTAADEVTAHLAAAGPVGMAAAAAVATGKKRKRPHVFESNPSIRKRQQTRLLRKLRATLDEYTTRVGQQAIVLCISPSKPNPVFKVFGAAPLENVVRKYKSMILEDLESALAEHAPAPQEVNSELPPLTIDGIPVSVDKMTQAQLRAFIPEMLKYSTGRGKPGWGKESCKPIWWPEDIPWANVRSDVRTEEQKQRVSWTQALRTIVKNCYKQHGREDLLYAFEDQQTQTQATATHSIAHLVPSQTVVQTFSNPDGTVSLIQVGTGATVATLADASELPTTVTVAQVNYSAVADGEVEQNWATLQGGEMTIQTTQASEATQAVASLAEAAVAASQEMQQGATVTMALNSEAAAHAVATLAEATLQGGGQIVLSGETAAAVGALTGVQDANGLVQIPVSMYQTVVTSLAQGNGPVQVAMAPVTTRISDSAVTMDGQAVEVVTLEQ
Steroid hormone receptor ERR1 (Homo sapiens), sequence (P11474 whole entry, looked up, the tested form may be a part): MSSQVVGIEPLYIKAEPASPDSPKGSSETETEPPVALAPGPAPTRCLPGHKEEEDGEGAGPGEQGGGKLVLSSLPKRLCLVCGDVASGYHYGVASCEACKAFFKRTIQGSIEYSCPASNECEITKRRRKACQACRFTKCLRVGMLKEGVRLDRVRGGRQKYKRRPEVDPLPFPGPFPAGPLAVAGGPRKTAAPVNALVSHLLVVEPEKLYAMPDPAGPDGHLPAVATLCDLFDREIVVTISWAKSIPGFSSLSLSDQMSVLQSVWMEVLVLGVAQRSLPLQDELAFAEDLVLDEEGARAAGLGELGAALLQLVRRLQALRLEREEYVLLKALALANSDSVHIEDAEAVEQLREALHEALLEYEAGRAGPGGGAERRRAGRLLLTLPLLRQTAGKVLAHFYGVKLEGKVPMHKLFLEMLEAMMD
Transcriptional activator Myb (Homo sapiens), sequence (P10242 whole entry, looked up): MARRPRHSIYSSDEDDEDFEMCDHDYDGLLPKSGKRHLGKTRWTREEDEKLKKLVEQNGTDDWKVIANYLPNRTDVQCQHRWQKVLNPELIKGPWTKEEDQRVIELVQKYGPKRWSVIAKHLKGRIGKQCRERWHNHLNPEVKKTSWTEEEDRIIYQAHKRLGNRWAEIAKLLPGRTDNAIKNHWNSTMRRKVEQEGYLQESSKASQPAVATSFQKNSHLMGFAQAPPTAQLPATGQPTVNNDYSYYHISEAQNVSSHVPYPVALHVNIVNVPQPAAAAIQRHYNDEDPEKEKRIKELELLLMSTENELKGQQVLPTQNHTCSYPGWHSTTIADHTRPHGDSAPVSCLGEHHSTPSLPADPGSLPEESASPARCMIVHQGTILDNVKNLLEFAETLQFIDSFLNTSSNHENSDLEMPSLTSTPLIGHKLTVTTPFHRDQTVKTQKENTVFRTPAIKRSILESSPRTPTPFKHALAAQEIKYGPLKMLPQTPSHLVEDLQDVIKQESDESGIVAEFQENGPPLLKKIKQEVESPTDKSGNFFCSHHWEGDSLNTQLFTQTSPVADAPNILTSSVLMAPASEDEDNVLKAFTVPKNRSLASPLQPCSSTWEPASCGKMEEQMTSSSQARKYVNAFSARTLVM
Estrogen receptor (Homo sapiens), sequence (P03372 whole entry, looked up, the tested form may be a part): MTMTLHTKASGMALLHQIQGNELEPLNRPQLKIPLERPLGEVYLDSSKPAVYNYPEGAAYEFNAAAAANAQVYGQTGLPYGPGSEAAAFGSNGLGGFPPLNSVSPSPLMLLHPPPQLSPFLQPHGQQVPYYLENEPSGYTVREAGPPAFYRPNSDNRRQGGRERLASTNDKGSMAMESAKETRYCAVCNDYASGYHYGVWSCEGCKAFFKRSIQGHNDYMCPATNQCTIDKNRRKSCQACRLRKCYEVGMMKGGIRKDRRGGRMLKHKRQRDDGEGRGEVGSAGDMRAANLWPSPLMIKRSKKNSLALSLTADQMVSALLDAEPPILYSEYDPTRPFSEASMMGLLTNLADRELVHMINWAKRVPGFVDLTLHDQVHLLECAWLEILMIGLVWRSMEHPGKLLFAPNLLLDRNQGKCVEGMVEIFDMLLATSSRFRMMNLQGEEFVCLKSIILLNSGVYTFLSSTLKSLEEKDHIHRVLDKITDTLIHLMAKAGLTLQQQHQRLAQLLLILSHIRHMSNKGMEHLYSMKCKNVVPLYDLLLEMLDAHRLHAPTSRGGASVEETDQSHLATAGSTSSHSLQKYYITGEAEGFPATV
Bile acid receptor (Homo sapiens), sequence (Q96RI1 whole entry, looked up, the tested form may be a part): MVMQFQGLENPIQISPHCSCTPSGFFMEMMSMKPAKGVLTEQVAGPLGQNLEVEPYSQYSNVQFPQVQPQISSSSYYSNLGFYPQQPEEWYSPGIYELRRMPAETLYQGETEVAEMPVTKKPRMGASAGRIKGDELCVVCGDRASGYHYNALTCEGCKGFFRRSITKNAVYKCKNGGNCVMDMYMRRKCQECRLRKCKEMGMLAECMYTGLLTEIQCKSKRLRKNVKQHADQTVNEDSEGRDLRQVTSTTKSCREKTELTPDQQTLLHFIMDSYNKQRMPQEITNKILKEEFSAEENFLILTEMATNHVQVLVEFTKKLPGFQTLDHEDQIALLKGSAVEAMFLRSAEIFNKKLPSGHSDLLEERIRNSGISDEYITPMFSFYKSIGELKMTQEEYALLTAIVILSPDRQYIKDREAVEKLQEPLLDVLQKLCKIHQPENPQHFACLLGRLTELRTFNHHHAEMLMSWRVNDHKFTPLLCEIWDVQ
Nuclear receptor subfamily 4 group A member 2 (Homo sapiens), sequence (P43354 whole entry, looked up): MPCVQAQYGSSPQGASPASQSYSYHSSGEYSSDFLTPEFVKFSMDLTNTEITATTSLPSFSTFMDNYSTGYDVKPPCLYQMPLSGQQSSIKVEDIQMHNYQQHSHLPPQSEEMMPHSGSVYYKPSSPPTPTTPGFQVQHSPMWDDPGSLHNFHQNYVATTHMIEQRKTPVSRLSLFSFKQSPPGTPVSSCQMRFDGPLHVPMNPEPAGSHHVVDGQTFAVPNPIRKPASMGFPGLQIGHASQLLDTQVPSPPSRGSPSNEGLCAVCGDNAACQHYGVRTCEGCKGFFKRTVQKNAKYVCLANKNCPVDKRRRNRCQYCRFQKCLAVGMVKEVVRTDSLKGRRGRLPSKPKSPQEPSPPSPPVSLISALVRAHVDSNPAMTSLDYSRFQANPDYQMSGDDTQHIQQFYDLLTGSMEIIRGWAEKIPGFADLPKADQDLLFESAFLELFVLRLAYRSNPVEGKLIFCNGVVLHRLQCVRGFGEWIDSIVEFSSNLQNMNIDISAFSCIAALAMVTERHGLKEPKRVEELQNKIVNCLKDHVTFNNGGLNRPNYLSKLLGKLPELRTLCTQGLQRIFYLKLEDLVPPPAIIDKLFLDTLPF
Oxysterols receptor LXR-beta (Homo sapiens), sequence (P55055 whole entry, looked up, the tested form may be a part): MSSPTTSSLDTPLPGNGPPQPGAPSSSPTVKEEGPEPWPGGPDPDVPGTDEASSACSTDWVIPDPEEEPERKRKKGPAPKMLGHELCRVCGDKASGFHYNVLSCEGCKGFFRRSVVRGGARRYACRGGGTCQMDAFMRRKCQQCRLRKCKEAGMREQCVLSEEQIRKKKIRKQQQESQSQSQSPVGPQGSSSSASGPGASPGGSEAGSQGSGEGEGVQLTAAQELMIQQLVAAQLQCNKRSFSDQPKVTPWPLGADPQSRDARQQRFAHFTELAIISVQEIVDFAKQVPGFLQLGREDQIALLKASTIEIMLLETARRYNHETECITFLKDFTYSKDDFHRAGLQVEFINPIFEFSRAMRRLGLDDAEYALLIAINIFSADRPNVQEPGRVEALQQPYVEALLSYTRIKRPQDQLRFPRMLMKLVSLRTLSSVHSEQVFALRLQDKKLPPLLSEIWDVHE
Nuclear receptor subfamily 1 group I member 3 (Homo sapiens), sequence (Q14994 whole entry, looked up, the tested form may be a part): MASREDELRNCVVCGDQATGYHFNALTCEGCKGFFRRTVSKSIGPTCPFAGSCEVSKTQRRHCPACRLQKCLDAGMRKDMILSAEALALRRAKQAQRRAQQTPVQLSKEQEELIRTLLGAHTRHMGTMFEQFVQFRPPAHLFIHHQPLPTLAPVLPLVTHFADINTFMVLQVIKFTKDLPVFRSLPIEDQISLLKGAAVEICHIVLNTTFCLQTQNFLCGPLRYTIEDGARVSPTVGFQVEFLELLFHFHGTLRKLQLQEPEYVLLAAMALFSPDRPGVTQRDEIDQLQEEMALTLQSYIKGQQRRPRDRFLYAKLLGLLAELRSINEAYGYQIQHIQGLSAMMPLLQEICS
X-box-binding protein 1 (Homo sapiens), sequence (P17861 whole entry, looked up): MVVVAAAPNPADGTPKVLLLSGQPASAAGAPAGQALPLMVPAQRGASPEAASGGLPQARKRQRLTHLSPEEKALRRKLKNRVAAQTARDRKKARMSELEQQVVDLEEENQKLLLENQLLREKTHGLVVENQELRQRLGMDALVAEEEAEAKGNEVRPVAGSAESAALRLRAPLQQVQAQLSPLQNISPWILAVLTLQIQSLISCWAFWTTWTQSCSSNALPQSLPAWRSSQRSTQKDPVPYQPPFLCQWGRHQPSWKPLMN
Oxysterols receptor LXR-alpha (Homo sapiens), sequence (Q13133 whole entry, looked up, the tested form may be a part): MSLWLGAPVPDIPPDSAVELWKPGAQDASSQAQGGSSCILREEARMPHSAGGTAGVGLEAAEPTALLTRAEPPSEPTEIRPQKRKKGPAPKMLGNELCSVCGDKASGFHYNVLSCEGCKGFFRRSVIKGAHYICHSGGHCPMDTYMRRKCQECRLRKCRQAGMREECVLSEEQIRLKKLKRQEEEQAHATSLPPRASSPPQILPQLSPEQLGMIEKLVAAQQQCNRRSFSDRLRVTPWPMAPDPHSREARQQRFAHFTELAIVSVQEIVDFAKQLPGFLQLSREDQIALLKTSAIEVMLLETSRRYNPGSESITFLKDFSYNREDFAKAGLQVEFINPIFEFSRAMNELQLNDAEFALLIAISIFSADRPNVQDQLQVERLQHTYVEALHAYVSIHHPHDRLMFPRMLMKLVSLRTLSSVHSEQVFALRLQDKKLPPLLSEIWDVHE

CC(=O)[C@@]1(O)CC[C@H]2[C@@H]3C[C@H](C)C4=CC(=O)C=C[C@]4(C)[C@@]3(F)[C@@H](O)C[C@@]21C
active: [6] 0.221 µM
inactive: [1] | [2] | [3] | [4] | [5] | [7] | [8]

Nc1ncn([C@@H]2O[C@H](CO)[C@@H](O)[C@H]2O)c(=O)n1
not listed: [3] | [6] | [7] | [15] | [16] | [17] | [18] | [19]
inactive: all other assays above

COC(=O)c1ccccc1OC
inactive: [1] | [3] | [4] | [7] | [15] | [14] | [8]

CCCCCCCCCCC=CC#N
active: [10] 73.1 µM
not listed: [3] | [6] | [11] | [12] | [15] | [18] | [19]
inactive: all other assays above

O=C(c1ccccc1)C1CCC1
inactive: [1] | [2] | [9] | [10] | [4] | [18] | [15] | [13] | [8]

CCCC(=O)OCc1ccccc1
inactive: [1] | [2] | [3] | [4] | [5] | [18] | [13] | [8] | [17]

CC(C)(C)c1ccc(OC(=O)c2ccccc2O)cc1
active: [10] 6.14 µM
not listed: [3] | [5] | [6] | [11] | [13] | [16] | [18]
inactive: all other assays above

C=C(C)CCO
inactive: [2] | [4] | [18] | [16] | [15] | [13] | [14] | [8] | [17]
active: [1] 0.316 µM

Cn1c(=O)[nH]c2ncn(C)c2c1=O
not listed: [3] | [5] | [6] | [9] | [11] | [14] | [16] | [19]
inactive: all other assays above
